Test in all cases: yeast three-hybrid, YBZ-1, SC-Leu-His + 0.5 mM 3-AT, 4 days
Holding throughout (details): tags: N-Gal4 AD-HA kept; label: inside an RPR1-promoter hybrid RNA with tandem MS2 sites; ssRNA

For one assay, the target named is PUM1 PUF domain R2-ARP (Homo sapiens, UniProt Q14671 828-1176, N899A;Y900R;Q903P). The method, boiled down:
(§1)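 Each repeat of the Pumilio-1 PUF domain was randomized at its three base-contacting residues, and these libraries were co-expressed from a centromeric plasmid with matching RNA elements in strain YBZ-1. After four days on SC-Leu (input) or SC-Leu-His + 0.5 mM 3-AT (selection), the repeat regions were PCR-amplified and Illumina-sequenced. The interaction score compares variant frequency between input and selection as a log change, computed in log2 with a pseudocount of 1 for absent variants.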

For a further assay, the target named is PUM1 PUF domain R1-KGN (Homo sapiens, UniProt Q14671 828-1176, S863K;R864G;Q867N). The method, boiled down: as §1
In the next assay the target is PUM1 PUF domain R7-NRR (Homo sapiens, UniProt Q14671 828-1176, S1079N;N1080R;E1083R). The method, boiled down:
as §1

The target of another assay is T1, PUM1 PUF domain R6-LYG (Homo sapiens, UniProt Q14671 828-1176, N1043L;Q1047G).
T1 sequence: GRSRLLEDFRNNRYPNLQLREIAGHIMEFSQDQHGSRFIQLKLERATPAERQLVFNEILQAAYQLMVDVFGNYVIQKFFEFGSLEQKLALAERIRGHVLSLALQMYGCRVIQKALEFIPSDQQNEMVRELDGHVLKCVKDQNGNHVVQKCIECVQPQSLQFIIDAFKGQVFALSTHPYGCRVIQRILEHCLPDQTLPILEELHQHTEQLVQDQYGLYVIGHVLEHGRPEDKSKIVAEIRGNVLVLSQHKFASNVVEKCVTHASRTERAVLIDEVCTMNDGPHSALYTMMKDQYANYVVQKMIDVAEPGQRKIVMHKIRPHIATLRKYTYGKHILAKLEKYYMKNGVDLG
The essentials: as §1

In a further assay the target is PUM1 PUF domain R5-DWV (Homo sapiens, UniProt Q14671 828-1176, C1007D;R1008W;Q1011V). The method, boiled down: as §1
The target of a further assay is PUM1 PUF domain R7-QFY (Homo sapiens, UniProt Q14671 828-1176, S1079Q;N1080F;E1083Y). The essentials:
as §1

For the next assay, the target named is T2, PUM1 PUF domain R6-CFH (Homo sapiens, UniProt Q14671 828-1176, N1043C;Y1044F;Q1047H).
T2 sequence: T1 sequence with L216C, Y217F, G220H
The method, boiled down: as §1

Where a chain is given by its changes, count along the chain named.

Turning to “GGCUAGAACUAGUGGAUCCCCCGGCGCCCGGCGGCUCGAGCCCGGGUAAGUGUAAAAAGUCUGCAUGCCGCCGGGCGCCAUGCCUGCAGGUCGACUCUAGAAAACAUG”, the binding signal with PUM1 PUF domain R2-ARP is 4.42 log2 enrichment (interaction score).
In the case of “GGCUAGAACUAGUGGAUCCCCCGGCGCCCGGCGGCUCGAGCCCGGGUAAGUGUAAAUUGUCUGCAUGCCGCCGGGCGCCAUGCCUGCAGGUCGACUCUAGAAAACAUG”, in the assay with PUM1 PUF domain R1-KGN, the binding signal was 4.31 log2 enrichment (interaction score).
“GGCUAGAACUAGUGGAUCCCCCGGCGCCCGGCGGCUCGAGCCCGGGUAAGUCUAAAUAGUCUGCAUGCCGCCGGGCGCCAUGCCUGCAGGUCGACUCUAGAAAACAUG”: the binding signal with PUM1 PUF domain R7-NRR is 4.05 log2 enrichment (interaction score).
Consider “GGCUAGAACUAGUGGAUCCCCCGGCGCCCGGCGGCUCGAGCCCGGGUAAGUGUAAAUAGUCUGCAUGCCGCCGGGCGCCAUGCCUGCAGGUCGACUCUAGAAAACAUG”, for which the binding signal with PUM1 PUF domain R6-LYG is 4.49 log2 enrichment (interaction score); with PUM1 PUF domain R5-DWV, 2.8 log2 enrichment (interaction score); with PUM1 PUF domain R7-QFY it was 4.21 log2 enrichment (interaction score); in the assay with PUM1 PUF domain R6-CFH, 2.76 log2 enrichment (interaction score).
As for “GGCUAGAACUAGUGGAUCCCCCGGCGCCCGGCGGCUCGAGCCCGGGUAAGUGUGAAUAGUCUGCAUGCCGCCGGGCGCCAUGCCUGCAGGUCGACUCUAGAAAACAUG”, the binding signal with PUM1 PUF domain R5-DWV is 3.79 log2 enrichment (interaction score).
In the case of “GGCUAGAACUAGUGGAUCCCCCGGCGCCCGGCGGCUCGAGCCCGGGUAAGUUUAAAUAGUCUGCAUGCCGCCGGGCGCCAUGCCUGCAGGUCGACUCUAGAAAACAUG”, in the assay with PUM1 PUF domain R7-QFY, the binding signal was 2.24 log2 enrichment (interaction score).
Consider “GGCUAGAACUAGUGGAUCCCCCGGCGCCCGGCGGCUCGAGCCCGGGUAAGUGAAAAUAGUCUGCAUGCCGCCGGGCGCCAUGCCUGCAGGUCGACUCUAGAAAACAUG”, for which, in the assay with PUM1 PUF domain R6-CFH, the binding signal was 4.34 log2 enrichment (interaction score).

The values are drawn from article PMC8384837, “Expanding the binding specificity for RNA recognition by a PUF domain”.
